Inconclusive results are not listed. Activity calls are given as the source filed them. Unless noted, calls follow the shape of the dose curve; as a rule, active = well fitted curve in the direction sought with a large enough effect; inconclusive = small, poorly fitted or top-dose-only effect, or another doubt; inactive = no such curve, though single readings can be large; an effect the other way counts as inactive or inconclusive.
Tests used:
[1] = AP1 Signaling Pathway (AID 357; active = well fitted curve in either direction with a large enough effect, not every such curve was filed as active;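 also: ME-180 reporter cells stimulated with EGF at its EC50 level; % is scaled to controls: 0 for no effect and ±100 for the full control effect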); details: ME-180 AP-1-bla reporter, EGF-induced, beta-lactamase ratio, 5 h; at 7.69 µM (top of the series) unless noted
Procedure, shortened: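 In this screen, ME-180 cells in Opti-MEM with 0.5% dialyzed FBS received EC50 EGF and compound titrations for 5 h. AP-1 reporter beta-lactamase was detected via CCF4 ratio, giving AC50 for positive and negative modulators.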

[2] = target: Cytochrome P450 1A2 (Homo sapiens) (UniProt P05177); assay: p450-cyp1a2 (AID 410; calls by dose curve;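 also: -100% = full effect of reference inhibitor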)
Procedure, shortened: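 Read-out is luminescence from luciferin produced by CYP1A2 demethylation of Luciferin-ME (100uM, at Km). Detection reagent stopped the 60 min NADPH-dependent reaction; signals were normalized to 57 uM furafylline.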

[3] = NFAT Signaling Pathway (AID 444; active = well fitted curve in either direction with a large enough effect, not every such curve was filed as active;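 also: carbachol stimulus at about its EC50 of 1 µM final; % is scaled to controls: 0 for no effect and ±100 for the full control effect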); details: Jurkat NFAT-bla M1, carbachol, beta-lactamase ratio, 5 h; at 7.69 µM (top of the series) unless noted
Procedure, shortened: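 Read-out: CCF4 FRET ratio (460 nm/530 nm) after 1 h RT dye loading, used for %activity and AC50 from titration series. Cells: Jurkat NFAT-β-lactamase/M1 line, treated with compound plus 1 uM carbachol for 5 h, 37 °C.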

[4] = Stat Signaling Pathway (AID 446; active = well fitted curve in either direction with a large enough effect, not every such curve was filed as active;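 also: ME-180 cervical cancer cells given 40 pM IL-6 alongside compound; SIE-controlled beta-lactamase reporter measured as 460/530 nm FRET emission ratio; % is scaled to controls: 0 for no effect and ±100 for the full control effect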); details: ME-180 (cervical carcinoma) SIE beta-lactamase reporter, IL-6 stimulated, 5 h; at 7.69 µM (top of the series) unless noted
Procedure, shortened: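 Emission at 460 and 530 nm (excitation 405 nm) reports SIE-controlled beta-lactamase in ME-180 cells. Cells received compound with 40 pM IL-6 for 5 hrs at 37 C; data scaled between 300 pM IL-6 and 125 nM JAK-inhibitor controls.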

[5] = target: Glucocorticoid receptor (Homo sapiens) (UniProt P04150); assay: GR-GFP Redistribution (AID 450;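 active = compounds whose dose series gives a full or clear partial fitted curve of increased nuclear translocation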; also: potency is read from the fitted curve at half-maximal effect); details: U2OS GR-GFP nuclear translocation, laser cytometry, 2 h
[6] = target: Glucocorticoid receptor (Homo sapiens) (UniProt P04150); assay: GR-EFC Redistribution (AID 451; calls by dose curve; also: potency is read from the fitted curve at half-maximal effect); details: CHO-K1 GR-EFC translocation, beta-gal luminescence, 2 h
Procedure, shortened: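 Translocation of GR-ED fusion to nuclear EA restores b-gal, read by luminescence after 1 h room-temperature detection. Engineered CHO-K1 biosensor cells, 1,000/well, exposed 2 h at 37 C to titrations up to 46 uM final.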

[7] = target: Mitogen-activated protein kinase 10 (Mus musculus) (UniProt Q61831); assay: JNK3 AlphaScreen Assay (AID 530; active = well fitted curve in either direction with a large enough effect, not every such curve was filed as active;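 also: kinase came from lysate of stimulated human HepG2 cells; signal reports phosphorylation of biotinylated GST-cJun 1-79 at Ser73 with 10 µM ATP; % is scaled to controls: 0 for no effect and ±100 for the full control effect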)
Procedure, shortened: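 Kinase buffer: 20 mM Tris-HCl pH 7.6, 10 mM MgCl2, 1 mM DTT, 0.1 mM Na3VO4, 0.01% Tween-20; ATP 10 uM. Substrate biotin-GST-cJun(1-79), enzyme from activated HepG2 lysates. Detection by Ser73 phospho-antibody AlphaScreen.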

[8] = target: 3',5'-cyclic-AMP phosphodiesterase 4B (Homo sapiens) (UniProt Q07343); assay: qHTS Assay for Inhibitors of PDE-IV (AID 607; active = well fitted activation curve with a large enough effect in the main read-out, with a control signal flat, not every such curve was filed as active; also: % of control where 0% means no effect)
Procedure, shortened: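 The readout is membrane depolarisation from a cAMP-sensing CNG channel, detected with a potential dye at ex 535/em 590. Cells were HEK293-derived (endogenous PDE-IV) at 1000 cells/well, titrated up to 22.9 uM final.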

[9] = target: Guanine nucleotide-binding protein G(i) subunit alpha-1 (Homo sapiens) (UniProt P63096); assay: qHTS Assay for Inhibitors of RGS12 GoLoco Motif Activity (Green Fluorophore) (AID 879);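 also: 0% = labeled peptide with Gαi1 and full inhibition = labeled peptide alone without protein; negative values mean loss of peptide binding seen as reduced polarization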
Procedure, shortened: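 A drop in FITC polarization marked displacement of the FITC-tagged RGS12 GoLoco peptide (10 nM) from Gαi1 (50 nM). Compounds were incubated 10 min at room temperature in Tris pH 7.5 buffer containing 150 mM NaCl, 0.1 mM GDP and 0.05% NP40; unlabeled peptide titration served as control.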

[10] = qHTS Assay for Identification of Small Molecule Agonists for Thrombopoietin (TPO) Signaling Pathway (AID 917); also: % is scaled to controls: 0 for no effect and ±100 for the full control effect
Procedure, shortened: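 Quantitative HTS for pathway activators: compounds were pin-transferred onto IL-3-starved Ba/F3 cells expressing human TPO receptor, TPO was added at its EC50 (26 pM final), and after 24 hrs at 37 C reporter luciferase was measured.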

[11] = target: Muscarinic acetylcholine receptor M1 (Rattus norvegicus) (UniProt P08482); assay: qHTS Assay for Antagonists of Acetylcholine Muscarinic M1 Receptor: Measurement of IP-One Response (AID 944); also: nearly all actives have a fitted effect of over 75% in size
Procedure, shortened: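 Antagonism was measured as loss of carbachol-driven (EC80) IP1 accumulation in CHO cells carrying rat M1, using a homogeneous IP-One TR-FRET kit read at 620 and 665 nm.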

[12] = target: Pyruvate kinase (Leishmania mexicana) (UniProt Q27686); assay: qHTS Validation Assay for Inhibitors of Leishmania Mexicana Pyruvate Kinase (AID 945);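 also: 0% = DMSO only neutral control wells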
Procedure, shortened: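 Substrate mix (0.5 mM PEP, 0.1 mM ADP, 7 mM MgCl2, 50 mM KCl, pH 7.2 imidazole) received compound by pin tool, then 0.2 nM LmPYK E451W. After 1 h at room temperature, PKLight was added and luminescence measured.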

[13] = target: Pyruvate kinase PKM (Homo sapiens) (UniProt P14618); assay: qHTS Assay for Activators of Human Muscle Pyruvate Kinase (AID 954; active = well fitted curve in the direction sought with a large enough effect, not every such curve was filed as active;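 also: 0% = uninhibited enzyme and -100% = no enzyme or full thiadiazolimine inhibition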)
Procedure, shortened: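 PKM2, human, >95% pure, 0.1 nM; PEP 0.5 mM (Km), ADP 0.1 mM; 50 mM imidazole pH 7.2, 50 mM KCl, 0.01% Tween 20, 0.05% BSA; 1 h RT; luciferase luminescence readout.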

[14] = target: Alpha-galactosidase A (Homo sapiens) (UniProt P06280); assay: Counterscreen for Glucocerebrosidase Inhibitors: qHTS Assay for Human alpha-Galactosidase at pH 4.5 (AID 992); also: 0% is about no effect
Procedure, shortened: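 Fluorogenic 4-MU alpha-D-galactoside (80 uM) hydrolysis, 2 nM enzyme, pH 4.5 citrate buffer + 0.005% Tween-20; 20 min RT; NaOH/glycine pH 10 stop; Ex365/Em440. Compounds titrated 0.7 nM–77 uM; Hill-equation AC50.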

[15] = target: alpha-glucosidase (Oryza sativa, rice) (UniProt Q653V4); assay: Counterscreen for Glucocerebrosidase Inhibitors: qHTS Assay for Rice alpha-Glucosidase at pH 5.0 (AID 997);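 also: 0% = full activity with enzyme and -100% = basal without enzyme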
Procedure, shortened: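 Endpoint fluorogenic assay at pH 5.0: compounds (0.7 nM to 77 uM) titrated against 4 nM rice enzyme and 400 uM 4-MU-alpha-glucoside for 20 min at room temperature; NaOH/glycine stop, read ex 365/em 440 nm, Hill-fitted AC50.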

[16] = target: Alpha-galactosidase (Coffea arabica) (UniProt Q42656); assay: Counterscreen for Glucocerebrosidase Inhibitors: qHTS Assay for Coffee Bean alpha-Galactosidase at pH 5.9 (AID 998);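 also: plate controls were uninhibited enzyme for no effect and no-enzyme basal signal for full effect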
Procedure, shortened: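 Fluorogenic 4-MU substrate hydrolysis, 80 uM substrate and 2 nM coffee bean alpha-galactosidase, pH 5.9 citrate buffer, 20 min at room temperature, then NaOH/glycine stop. Titration 0.7 nM–77 uM, normalized to no-enzyme and enzyme controls, AC50 via Hill equation.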

[17] = target: Muscarinic acetylcholine receptor M1 (Rattus norvegicus) (UniProt P08482); assay: qHTS Assay for Antagonists of Acetylcholine Muscarinic M1 Receptor: Kinetic Measurement of Intracellular Calcium Response (AID 943);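 also: Fluo-4 calcium signal as peak divided by basal fluorescence over 4 min; nearly all actives have a fitted effect of over 75% in size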
Procedure, shortened: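 Quantitative HTS in CHO-M1 (rat receptor) cells: 10 min compound exposure ahead of 100 nM carbachol, Fluo-4 fluorescence followed 4 min, value expressed as peak-to-basal ratio.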

Sequence of Muscarinic acetylcholine receptor M1 (Rattus norvegicus) (P08482 whole entry, looked up): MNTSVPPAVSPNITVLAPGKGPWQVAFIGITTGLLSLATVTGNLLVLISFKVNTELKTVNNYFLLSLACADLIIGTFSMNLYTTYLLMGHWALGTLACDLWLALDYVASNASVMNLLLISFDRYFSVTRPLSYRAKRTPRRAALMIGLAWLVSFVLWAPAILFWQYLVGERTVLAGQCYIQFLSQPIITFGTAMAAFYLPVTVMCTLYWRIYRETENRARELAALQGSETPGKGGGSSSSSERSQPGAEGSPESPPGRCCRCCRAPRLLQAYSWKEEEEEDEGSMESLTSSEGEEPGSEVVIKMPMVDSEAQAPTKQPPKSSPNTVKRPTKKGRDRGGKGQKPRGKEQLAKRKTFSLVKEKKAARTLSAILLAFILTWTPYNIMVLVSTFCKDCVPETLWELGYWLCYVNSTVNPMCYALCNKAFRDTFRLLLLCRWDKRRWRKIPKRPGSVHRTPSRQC
Sequence of Glucocorticoid receptor (Homo sapiens) (P04150 whole entry, looked up, the tested form may be a part): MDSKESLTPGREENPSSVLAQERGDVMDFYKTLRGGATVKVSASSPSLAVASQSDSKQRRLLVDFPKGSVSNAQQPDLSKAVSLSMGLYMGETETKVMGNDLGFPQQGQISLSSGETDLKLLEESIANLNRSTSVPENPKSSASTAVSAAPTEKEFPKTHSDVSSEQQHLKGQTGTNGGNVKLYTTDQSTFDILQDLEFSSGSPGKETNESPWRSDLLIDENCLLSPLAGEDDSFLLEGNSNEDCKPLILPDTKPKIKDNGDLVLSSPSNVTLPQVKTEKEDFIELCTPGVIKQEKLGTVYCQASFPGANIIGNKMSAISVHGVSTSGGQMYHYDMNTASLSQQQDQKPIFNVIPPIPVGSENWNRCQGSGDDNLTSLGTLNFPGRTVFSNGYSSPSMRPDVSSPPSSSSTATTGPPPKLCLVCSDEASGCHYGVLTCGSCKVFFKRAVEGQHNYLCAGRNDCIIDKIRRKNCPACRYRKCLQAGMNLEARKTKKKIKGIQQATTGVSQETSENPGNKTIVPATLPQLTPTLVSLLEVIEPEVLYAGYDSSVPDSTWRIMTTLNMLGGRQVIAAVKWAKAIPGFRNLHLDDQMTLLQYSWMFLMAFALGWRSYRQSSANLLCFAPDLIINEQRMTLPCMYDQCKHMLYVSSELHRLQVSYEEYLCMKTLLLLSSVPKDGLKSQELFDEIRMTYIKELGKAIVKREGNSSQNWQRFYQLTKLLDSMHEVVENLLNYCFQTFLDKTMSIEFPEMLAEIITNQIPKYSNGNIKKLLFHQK
Sequence of Alpha-galactosidase (Coffea arabica) (Q42656 whole entry, looked up): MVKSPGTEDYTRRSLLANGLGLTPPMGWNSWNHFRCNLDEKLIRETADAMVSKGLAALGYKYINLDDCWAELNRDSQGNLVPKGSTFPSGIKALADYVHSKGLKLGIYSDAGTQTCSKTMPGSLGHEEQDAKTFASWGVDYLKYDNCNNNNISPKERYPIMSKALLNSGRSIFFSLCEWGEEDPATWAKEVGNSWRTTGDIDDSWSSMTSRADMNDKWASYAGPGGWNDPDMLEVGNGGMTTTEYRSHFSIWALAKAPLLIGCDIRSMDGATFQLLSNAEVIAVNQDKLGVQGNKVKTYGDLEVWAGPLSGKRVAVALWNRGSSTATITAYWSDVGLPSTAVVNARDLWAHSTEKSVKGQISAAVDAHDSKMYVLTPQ
Sequence of Alpha-galactosidase A (Homo sapiens) (P06280 whole entry, looked up): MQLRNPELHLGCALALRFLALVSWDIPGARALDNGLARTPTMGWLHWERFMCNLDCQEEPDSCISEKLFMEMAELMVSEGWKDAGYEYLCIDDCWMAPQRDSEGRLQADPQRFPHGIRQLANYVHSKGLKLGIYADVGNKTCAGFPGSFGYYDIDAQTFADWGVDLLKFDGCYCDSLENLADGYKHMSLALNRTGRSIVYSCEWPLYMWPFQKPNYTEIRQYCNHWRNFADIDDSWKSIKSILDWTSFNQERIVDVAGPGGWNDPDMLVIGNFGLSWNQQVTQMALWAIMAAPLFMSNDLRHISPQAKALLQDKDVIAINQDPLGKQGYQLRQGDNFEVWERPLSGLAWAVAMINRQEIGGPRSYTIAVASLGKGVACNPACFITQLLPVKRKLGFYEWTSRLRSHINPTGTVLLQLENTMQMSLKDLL
Sequence of 3',5'-cyclic-AMP phosphodiesterase 4B (Homo sapiens) (Q07343 whole entry, looked up): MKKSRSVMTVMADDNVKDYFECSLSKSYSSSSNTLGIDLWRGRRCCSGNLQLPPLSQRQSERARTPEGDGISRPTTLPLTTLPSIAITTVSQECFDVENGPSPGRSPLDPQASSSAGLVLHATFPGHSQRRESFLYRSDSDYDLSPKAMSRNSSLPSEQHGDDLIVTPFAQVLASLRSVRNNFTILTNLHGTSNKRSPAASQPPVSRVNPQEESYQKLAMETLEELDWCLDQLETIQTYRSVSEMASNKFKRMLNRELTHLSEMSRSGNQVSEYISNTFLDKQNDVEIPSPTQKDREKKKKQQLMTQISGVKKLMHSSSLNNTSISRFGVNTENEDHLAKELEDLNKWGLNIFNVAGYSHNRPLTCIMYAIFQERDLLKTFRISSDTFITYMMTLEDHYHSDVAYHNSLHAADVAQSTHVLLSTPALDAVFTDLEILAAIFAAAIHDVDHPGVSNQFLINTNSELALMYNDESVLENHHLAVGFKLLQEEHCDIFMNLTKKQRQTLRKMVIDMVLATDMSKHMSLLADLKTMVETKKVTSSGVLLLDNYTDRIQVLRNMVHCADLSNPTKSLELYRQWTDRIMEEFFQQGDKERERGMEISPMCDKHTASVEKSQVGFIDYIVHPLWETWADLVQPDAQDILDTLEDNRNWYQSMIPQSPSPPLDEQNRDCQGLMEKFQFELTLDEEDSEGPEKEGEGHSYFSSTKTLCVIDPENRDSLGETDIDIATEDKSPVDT
Sequence of Pyruvate kinase (Leishmania mexicana) (Q27686 2-499 E452W): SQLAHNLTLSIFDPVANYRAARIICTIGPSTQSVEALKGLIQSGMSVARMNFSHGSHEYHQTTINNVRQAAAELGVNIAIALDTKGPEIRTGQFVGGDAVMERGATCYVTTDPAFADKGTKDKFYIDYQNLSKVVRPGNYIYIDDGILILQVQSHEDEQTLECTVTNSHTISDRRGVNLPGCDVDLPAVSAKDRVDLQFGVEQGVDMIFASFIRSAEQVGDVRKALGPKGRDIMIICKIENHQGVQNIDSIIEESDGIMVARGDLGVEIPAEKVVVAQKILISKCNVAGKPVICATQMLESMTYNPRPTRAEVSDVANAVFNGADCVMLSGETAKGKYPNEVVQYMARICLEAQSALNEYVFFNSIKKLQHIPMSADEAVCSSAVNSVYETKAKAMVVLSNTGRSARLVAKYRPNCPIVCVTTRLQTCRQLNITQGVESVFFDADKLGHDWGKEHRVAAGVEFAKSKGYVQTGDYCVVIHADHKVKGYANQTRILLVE
Sequence of Pyruvate kinase PKM (Homo sapiens) (P14618 whole entry, looked up): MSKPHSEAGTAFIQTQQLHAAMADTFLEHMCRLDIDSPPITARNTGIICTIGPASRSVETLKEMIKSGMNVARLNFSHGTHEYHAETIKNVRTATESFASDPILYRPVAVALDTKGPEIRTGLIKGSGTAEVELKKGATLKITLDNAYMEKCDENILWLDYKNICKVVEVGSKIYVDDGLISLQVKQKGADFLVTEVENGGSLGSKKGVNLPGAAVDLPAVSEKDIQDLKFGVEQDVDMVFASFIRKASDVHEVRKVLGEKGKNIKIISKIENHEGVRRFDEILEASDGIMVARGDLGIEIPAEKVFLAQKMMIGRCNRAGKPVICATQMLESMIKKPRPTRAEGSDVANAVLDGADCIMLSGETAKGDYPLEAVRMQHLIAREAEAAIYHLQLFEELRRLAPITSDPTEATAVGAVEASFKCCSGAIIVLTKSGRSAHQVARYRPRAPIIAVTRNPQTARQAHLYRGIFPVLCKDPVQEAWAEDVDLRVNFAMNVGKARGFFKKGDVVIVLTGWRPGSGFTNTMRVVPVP
Sequence of Cytochrome P450 1A2 (Homo sapiens) (P05177 whole entry, looked up): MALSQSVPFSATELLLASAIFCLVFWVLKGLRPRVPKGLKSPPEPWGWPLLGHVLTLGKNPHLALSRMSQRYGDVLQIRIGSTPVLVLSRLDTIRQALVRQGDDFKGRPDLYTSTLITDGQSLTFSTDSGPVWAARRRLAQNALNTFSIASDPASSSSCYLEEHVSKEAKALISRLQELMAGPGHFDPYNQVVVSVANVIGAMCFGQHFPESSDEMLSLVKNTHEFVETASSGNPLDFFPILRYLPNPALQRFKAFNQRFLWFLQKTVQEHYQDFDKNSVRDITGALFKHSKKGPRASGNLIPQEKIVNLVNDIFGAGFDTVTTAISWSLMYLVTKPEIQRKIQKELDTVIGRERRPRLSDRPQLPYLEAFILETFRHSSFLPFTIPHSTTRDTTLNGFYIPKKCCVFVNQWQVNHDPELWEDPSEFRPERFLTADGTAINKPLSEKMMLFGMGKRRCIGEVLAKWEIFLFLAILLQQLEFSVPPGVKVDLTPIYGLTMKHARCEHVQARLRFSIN
Sequence of Guanine nucleotide-binding protein G(i) subunit alpha-1 (Homo sapiens) (P63096 whole entry, looked up): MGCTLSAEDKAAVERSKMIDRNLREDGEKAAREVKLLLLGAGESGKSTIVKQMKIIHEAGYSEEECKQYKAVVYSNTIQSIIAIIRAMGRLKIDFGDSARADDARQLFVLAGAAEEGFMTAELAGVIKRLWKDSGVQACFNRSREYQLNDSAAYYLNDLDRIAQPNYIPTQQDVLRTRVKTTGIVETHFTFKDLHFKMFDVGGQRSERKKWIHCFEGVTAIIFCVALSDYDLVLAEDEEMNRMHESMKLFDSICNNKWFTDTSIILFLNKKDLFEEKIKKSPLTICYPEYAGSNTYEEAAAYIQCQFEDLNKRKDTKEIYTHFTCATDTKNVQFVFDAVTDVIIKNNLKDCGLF

CO[C@@H]1CC=C2CCN3CCC4=C(CC(=O)OC4)[C@]23C1
inactive: activity change, negative = inhibition [1] 6.22% [at 38 µM] | Potency [2] | activity change, negative = inhibition [3] -0.774% [at 38 µM] | activity, negative = inhibition [4] -4.68% [at 38 µM] | Potency [5] > 46 µM | Potency [6] > 46 µM | Potency [7] | outcome [8] | outcome [9] | outcome [10] | Potency [11] | outcome [12] | outcome [13] | outcome [14] | outcome [15] | outcome [16]

C[C@@H]1[C@@H](C)N1C[C@H](O)Cn1ccnc1[N+](=O)[O-] (stereo partly specified)
inactive: activity change, negative = inhibition [1] 1.57% | Potency [2] | activity change, negative = inhibition [3] 5.22% | activity, negative = inhibition [4] -1.27% | Potency [5] > 46 µM | Potency [6] > 9.22 µM | activity change, negative = inhibition [7] -1.55% [at 11.4 µM] | outcome [8]

C[C@@]12CC[C@H]3[C@@H](CCC4=C(O)C(=O)CC[C@]43C)[C@H]1CCC2=O
inactive: activity change, negative = inhibition [1] 4.24% [at 38 µM] | Potency [2] | activity change, negative = inhibition [3] -1.14% [at 38 µM] | activity, negative = inhibition [4] 14.9% [at 38 µM] | Potency [5] > 46 µM | Potency [6] > 46 µM | Potency [7] | outcome [8] | outcome [9] | Potency [11] | outcome [12] | outcome [13] | outcome [14] | outcome [15] | outcome [16]

C[C@@H]1O[C@H]1P(=O)(O)O
inactive: activity change, negative = inhibition [1] 0.559% [at 38 µM] | Potency [2] | activity change, negative = inhibition [3] 6.57% [at 38 µM] | activity, negative = inhibition [4] 22.2% [at 38 µM] | Potency [5] > 46 µM | Potency [6] > 46 µM | Potency [7] | outcome [8] | outcome [9] | outcome [10] | Potency [17] | Potency [11] | outcome [12] | outcome [13] | outcome [14] | outcome [15] | outcome [16]

— PubChem BioAssay (NCATS)
